According to PubChem BioAssay (Tox21):
Where “and” joins values, the source holds several entries; their conditions need not be identical. Equal values may be shown once. Records with an inconclusive call do not appear. Where a call stands in place of a potency, no number is given. The source holds several records for some structures; these can differ, active in one and inactive in another. Calls of active or inactive are those of the source. Unless noted, calls follow the shape of the dose curve; as a rule, active = well fitted curve in the direction sought with a large enough effect in the repeat runs; inconclusive = weak or mixed curves; inactive = no such curve, though single readings can be large; an effect the other way counts as inactive or inconclusive.

Experiments:
[1] = qHTS assay to test for compound auto fluorescence at 535 nm (green) in HEK293 cells (AID 720680)
[2] = qHTS assay to test for compound auto fluorescence at 460 nm (blue) in HEK293 cell free culture (AID 720681)
In short: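 Test compounds were pinned into cell-free culture medium (DMEM with 10% FBS) and fluorescence was read directly at Ex/Em 405/460 nm. Signals were expressed as fluorescence equivalents of triamterene, with DMSO vehicle as control.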

[3] = qHTS assay to test for compound auto fluorescence at 535 nm (green) in HEK293 cell free culture (AID 720682)
In short: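 Each library compound, or DMSO control, is added by pintool to medium alone, comprising DMEM and 10% FBS. Emission at 535 nm following 485 nm excitation is quantified against fluorescein.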

[4] = qHTS assay to test for compound auto fluorescence at 590 nm (red) in HEK293 cell free culture (AID 720683)
In short: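 Tox21 10K library compounds were pinned into cell-free DMEM with 10% FBS and fluorescence was read at excitation 540 nm. Activity is expressed as Rose Bengal sodium equivalency.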

[5] = qHTS assay to test for compound auto fluorescence at 590 nm (red) in HepG2 cell free culture (AID 720684)
In short: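 Measured in medium alone (MEM containing 10% FBS) following pintool addition of compound; emission at 590 nm with 540 nm excitation, referenced to Rose Bengal sodium.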

[6] = qHTS assay to test for compound auto fluorescence at 460 nm (blue) in HepG2 cell free culture (AID 720685)
In short: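 Compound (23 nL) or DMSO pinned into cell-free MEM with 10% FBS; blue fluorescence read at 405/460 nm excitation/emission, expressed as auto-fluorescence equivalency to triamterene.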

[7] = qHTS assay to test for compound auto fluorescence at 535 nm (green) in HepG2 cell free culture (AID 720686)
[8] = qHTS assay to test for compound auto fluorescence at 460 nm (blue) in HepG2 cells (AID 720687)
In short: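 Cells (2,000/well in MEM with 10% FBS) attached overnight at 37 C, then were exposed to compound or DMSO for 1 hr at 37 C, 5% CO2. Fluorescence read at Ex/Em 405/460 nm, expressed as triamterene-equivalent signal.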

[9] = target: Glucocorticoid receptor (Homo sapiens) (UniProt P04150); experiment: qHTS assay to identify small molecule agonists of the glucocorticoid receptor (GR) signaling pathway (AID 720691; active = well fitted activation curve with a large enough effect in the signal ratio in the repeat runs, not every such curve was filed as active; the % refers to the signal ratio; also: potency is read from the fitted curve at half-maximal effect); details: GR-bla HeLa, beta-lactamase reporter ratio, 18 h; activation: at 62.4 µM (top of the series)
Chain of Glucocorticoid receptor (Homo sapiens) (P04150 whole entry, looked up): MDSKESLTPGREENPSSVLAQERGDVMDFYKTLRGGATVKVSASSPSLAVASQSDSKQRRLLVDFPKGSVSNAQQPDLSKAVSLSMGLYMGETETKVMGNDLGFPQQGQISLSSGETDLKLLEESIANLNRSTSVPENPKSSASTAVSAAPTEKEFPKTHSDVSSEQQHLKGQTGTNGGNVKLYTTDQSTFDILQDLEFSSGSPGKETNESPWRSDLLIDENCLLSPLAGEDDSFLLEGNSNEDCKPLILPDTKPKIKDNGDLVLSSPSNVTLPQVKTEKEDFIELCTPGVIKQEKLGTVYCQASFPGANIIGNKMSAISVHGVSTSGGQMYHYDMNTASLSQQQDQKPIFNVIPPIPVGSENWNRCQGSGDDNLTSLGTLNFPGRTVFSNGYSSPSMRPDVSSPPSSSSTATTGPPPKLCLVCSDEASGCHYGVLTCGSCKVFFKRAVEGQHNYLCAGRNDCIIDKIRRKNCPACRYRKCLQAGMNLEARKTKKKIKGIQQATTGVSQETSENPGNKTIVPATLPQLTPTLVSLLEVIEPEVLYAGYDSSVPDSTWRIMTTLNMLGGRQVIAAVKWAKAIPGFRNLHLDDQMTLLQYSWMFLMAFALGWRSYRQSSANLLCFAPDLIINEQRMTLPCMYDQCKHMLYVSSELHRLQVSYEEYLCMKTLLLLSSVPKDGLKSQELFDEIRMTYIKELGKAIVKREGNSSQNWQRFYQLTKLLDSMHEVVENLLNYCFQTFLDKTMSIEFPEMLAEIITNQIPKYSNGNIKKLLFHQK
In short: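 Fluorescence intensity from LiveBLAzer B/G FRET substrate (2 h, room temperature) reports beta-lactamase expression driven by the glucocorticoid response element in GR-bla HeLa cells after 18 h compound exposure at 37 C.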

[10] = target: Glucocorticoid receptor (Homo sapiens) (UniProt P04150); experiment: qHTS assay to identify small molecule antagonists of the glucocorticoid receptor (GR) signaling pathway (AID 720692; active = well fitted inhibition curve with a large enough effect in the signal ratio in the repeat runs, not every such curve was filed as active; the % refers to the signal ratio)
In short: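 HeLa GR-bla cells; cmpd + dex 5 nM final, 18 h 37 C; LiveBLAzer B/G FRET substrate 2 h RT; fluorescence intensity read. Antagonist mode, qHTS.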

[11] = qHTS assay to identify small molecule antagonists of the glucocorticoid receptor (GR) signaling pathway - cell viability counter screen (AID 720693); also: nearly all actives have a fitted effect of over 55% in size
[12] = qHTS assay for identifying genotoxic compounds that show differential cytotoxicity against isogenic chicken DT40 cell lines with known DNA damage response pathways - wild type cell line (AID 743012); also: nearly all actives have a fitted effect of over 60% in size; also: potency is read from the fitted curve at half-maximal effect
In short: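 Wild type DT40, 300 cells/well, ~0.5 h settle at 37 C/5% CO2; compounds in DMSO added by pintool; 40 h at 37 C/5% CO2; CellTiter-Glo, 30 min RT; luminescence.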

[13] = qHTS assay for identifying genotoxic compounds that show differential cytotoxicity against isogenic chicken DT40 cell lines with known DNA damage response pathways - Rev3 mutant cell line (AID 743014); also: nearly all actives have a fitted effect of over 55% in size; also: potency is read from the fitted curve at half-maximal effect
[14] = qHTS assay for identifying genotoxic compounds that show differential cytotoxicity against isogenic chicken DT40 cell lines with known DNA damage response pathways - Rad54/Ku70 mutant cell line (AID 743015); also: nearly all actives have a fitted effect of over 60% in size; also: potency is read from the fitted curve at half-maximal effect
[15] = qHTS assay to identify small molecule antagonists of the androgen receptor (AR) signaling pathway - cell viability counter screen (AID 743033; also: nearly all actives have a fitted effect of over 45% in size)
[16] = qHTS assay to identify small molecule antagonists of the androgen receptor (AR) signaling pathway using the MDA cell line - cell viability counter screen (AID 743041; also: nearly all actives have a fitted effect of over 45% in size)
In short: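 Viability counter screen run alongside the AR antagonist reporter: cells seeded 5 h before compound, R1881 added, 16 h incubation at 37C without CO2, fluorescent CellTiter-Fluor signal quantified.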

[17] = target: Androgen receptor (Homo sapiens) (UniProt P10275); experiment: qHTS assay to identify small molecule antagonists of the androgen receptor (AR) signaling pathway (AID 743035; active = well fitted inhibition curve with a large enough effect in the signal ratio in the repeat runs, not every such curve was filed as active; the % refers to the signal ratio)
Chain of Androgen receptor (Homo sapiens) (P10275 whole entry, looked up): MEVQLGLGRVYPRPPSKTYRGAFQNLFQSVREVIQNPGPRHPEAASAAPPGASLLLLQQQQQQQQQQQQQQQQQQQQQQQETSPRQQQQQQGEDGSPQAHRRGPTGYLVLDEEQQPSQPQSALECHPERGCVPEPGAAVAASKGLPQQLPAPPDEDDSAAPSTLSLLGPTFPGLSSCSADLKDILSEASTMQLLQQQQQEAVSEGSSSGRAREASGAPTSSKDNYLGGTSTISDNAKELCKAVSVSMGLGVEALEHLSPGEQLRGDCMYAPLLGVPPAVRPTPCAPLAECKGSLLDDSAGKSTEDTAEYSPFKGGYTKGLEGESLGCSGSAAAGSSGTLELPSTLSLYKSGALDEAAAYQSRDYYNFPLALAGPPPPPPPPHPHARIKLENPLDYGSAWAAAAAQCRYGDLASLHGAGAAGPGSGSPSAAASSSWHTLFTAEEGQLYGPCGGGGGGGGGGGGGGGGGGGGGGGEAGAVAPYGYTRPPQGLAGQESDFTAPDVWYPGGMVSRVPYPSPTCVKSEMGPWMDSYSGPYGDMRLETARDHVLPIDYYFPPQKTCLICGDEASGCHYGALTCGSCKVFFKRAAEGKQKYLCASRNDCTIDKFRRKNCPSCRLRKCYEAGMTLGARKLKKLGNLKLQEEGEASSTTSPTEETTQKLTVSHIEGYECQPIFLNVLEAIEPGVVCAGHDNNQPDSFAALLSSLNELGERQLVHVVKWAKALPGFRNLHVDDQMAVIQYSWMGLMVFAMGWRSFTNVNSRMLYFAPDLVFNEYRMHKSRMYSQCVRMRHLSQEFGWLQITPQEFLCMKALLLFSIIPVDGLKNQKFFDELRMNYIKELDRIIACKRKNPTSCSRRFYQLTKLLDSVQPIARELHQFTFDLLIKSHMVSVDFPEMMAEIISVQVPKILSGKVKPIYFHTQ
In short: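 Fluorescence from a beta-lactamase FRET substrate (LiveBLAzer B/G, 2 h, room temperature) measured inhibition of R1881-stimulated signaling in GeneBLAzer AR-UAS-bla HEK293 cells exposed to compound for 16 h at 37C.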

[18] = target: Androgen receptor (Homo sapiens) (UniProt P10275); experiment: qHTS assay to identify small molecule agonists of the androgen receptor (AR) signaling pathway using the MDA cell line (AID 743040; also: nearly all actives have a fitted effect of over 20% in size)
In short: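 Luminescence from ONE-Glo, read after 30 min at room temperature, reflects MMTV-driven luciferase in MDA-kb2 cells (AR- and GR-responsive). Treatment lasted 16 h at 37C, 0% CO2.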

[19] = target: Androgen receptor (Homo sapiens) (UniProt P10275); experiment: qHTS assay to identify small molecule antagonists of the androgen receptor (AR) signaling pathway using the MDA cell line (AID 743042; also: nearly all actives have a fitted effect of over 55% in size)
In short: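 MDA-kb2 cells (human breast carcinoma, stably carrying an MMTV-luciferase reporter responsive to AR and GR) were plated at 3,000 cells/well and preincubated 5 hr at 37C, then given compound plus R1881 agonist for 16 h. ONE-Glo luminescence was read.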

[20] = target: Androgen receptor (Homo sapiens) (UniProt P10275); experiment: qHTS assay to identify small molecule agonists of the androgen receptor (AR) signaling pathway (AID 743036; active = well fitted activation curve with a large enough effect in the signal ratio in the repeat runs, with a control signal flat, not every such curve was filed as active; the % refers to the signal ratio)
In short: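 Following a 4 h settling period, AR-UAS-bla HEK293 cells were dosed with compounds for 16 h at 37C. A 2 h room-temperature incubation with LiveBLAzer B/G FRET substrate preceded the fluorescence measurement.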

| SMILES | outcome [1] | Potency [2] | outcome [3] | outcome [4] | outcome [5] | Potency [6] | Potency [7] | Potency [8] | Potency [9] | Potency [10] | Potency [11] | Potency [12] | Potency [13] | Potency [14] | Potency [15] | Potency [16] | Potency [17] | Potency [18] | Potency [19] | Potency [20] |
| --- | --- | --- | --- | --- | --- | --- | --- | --- | --- | --- | --- | --- | --- | --- | --- | --- | --- | --- | --- | --- |
| CCCCCCOC(=O)c1cccnc1 | inactive | inactive | inactive | inactive | inactive | inactive | inactive | inactive | inactive | inactive | inactive | inactive | inactive | inactive | inactive | inactive |  |  |  |  |
| CC(C)c1ncc([N+](=O)[O-])n1C | inactive | inactive | inactive | inactive | inactive | inactive | inactive | inactive | inactive | inactive | inactive | inactive | inactive | inactive |  | inactive | inactive | inactive | inactive |  |
| NC(=O)[C@@H]1CCCN1C(=O)[C@H](Cc1cnc[nH]1)NC(=O)[C@@H]1CCC(=O)N1 | inactive | inactive | inactive | inactive | inactive | inactive | inactive | inactive | inactive | inactive | inactive | inactive | inactive | inactive | inactive | inactive |  |  |  |  |
| O=C(CCCN1CCN2CCCC2C1)c1ccc(F)cc1 (stereo not drawn) | inactive | inactive | inactive | inactive | inactive | inactive | inactive | inactive | inactive | inactive | inactive | 11.9 µM (active) | 2.11 µM (active) | 8.41 µM (active) | inactive | inactive |  |  |  |  |
| CCN(CC)CCNC(=O)c1ccc(NS(C)(=O)=O)cc1 | inactive | inactive | inactive | inactive | inactive | inactive | inactive | inactive | inactive | inactive | inactive | inactive | inactive | inactive | inactive | inactive |  |  |  |  |
| NCCO/C=C/[C@H](N)C(=O)O | inactive | inactive | inactive | inactive | inactive | inactive | inactive | inactive | inactive | inactive | inactive | inactive | inactive | inactive |  | inactive |  |  |  |  |
| C[N+](C)(C)CCOP(=O)(O)OP(=O)([O-])OC[C@H]1O[C@@H](n2ccc(N)nc2=O)[C@H](O)[C@@H]1O | inactive | inactive | inactive | inactive | inactive | inactive | inactive | inactive | inactive | inactive | inactive | inactive | inactive | inactive | inactive | inactive | inactive |  | inactive | inactive |
| CCC[C@@H]1C[C@@H](C(=O)N[C@@H]([C@H]2O[C@H](SC)[C@H](OP(=O)(O)O)[C@@H](O)[C@H]2O)[C@H](C)Cl)N(C)C1 | inactive | inactive | inactive | inactive | inactive | inactive | inactive | inactive | inactive | inactive | inactive | inactive | inactive | inactive |  | inactive |  |  | inactive | inactive |
| CC(C)=CCC/C(C)=C/CC/C(C)=C/CC/C=C(\C)CC/C=C(\C)CCC=C(C)C | inactive | inactive | inactive | inactive | inactive | inactive | inactive | inactive | inactive | inactive | inactive | inactive | inactive | inactive |  | inactive |  |  |  |  |
| CC(C)NCC1CCc2cc(CO)c([N+](=O)[O-])cc2N1 (stereo not drawn) | inactive | inactive | inactive | inactive | inactive | inactive | inactive | inactive | inactive | inactive | inactive | inactive | inactive | inactive |  | inactive |  |  | inactive | inactive |
| O=C(O)c1cc2cc(Cc3cccnc3)ccc2o1 | inactive | inactive | inactive | inactive | inactive | inactive | inactive | inactive | inactive | inactive | inactive | inactive | inactive | inactive | inactive | inactive |  |  |  |  |
| CCOc1cc(CC(=O)N[C@@H](CC(C)C)c2ccccc2N2CCCCC2)ccc1C(=O)O | inactive | inactive | inactive | inactive | inactive | inactive | inactive | inactive | 8.11 µM (active) |  | inactive | inactive | inactive | inactive | inactive | inactive |  |  | inactive | inactive |
| CCCOC(=O)c1ccc(O)cc1 | inactive | inactive | inactive | inactive | inactive | inactive | inactive | inactive | inactive |  | inactive | inactive | inactive and 68.6 µM (active) | inactive and 65.5 µM (active) | inactive | inactive |  |  |  |  |
